Measured values taken from PubChem BioAssay (Tox21).
Inconclusive results are not listed. Activity calls are given as the source filed them. Unless noted, the call rests on the fitted dose curve.

Legend:
[1] = Nuclear factor erythroid 2-related factor 2/antioxidant responsive element (Nrf2/ARE) small molecule agonists: qHTS cell viability counter screen in human keratinocytes (AID 1919968; active means well fitted curve in the direction sought with a large enough effect in the repeat runs; an effect the other way counts as inactive or inconclusive; further: nearly all actives have a fitted effect of over 55% in size)
In short: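 Stably transfected HaCaT (KeratinoSens), 1,500/well. Test agents in DMSO were applied for 23 h, 37 C/5% CO2. CellTiter-Fluor was incubated 1 h before the fluorescence read.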

[2] = Nuclear factor erythroid 2-related factor 2/antioxidant responsive element (Nrf2/ARE) small molecule agonists: luciferase reporter gene qHTS assay in human keratinocytes (AID 1919969); further: nearly all actives have a fitted effect of over 35% in size
[3] = molecular target: Gonadotropin-releasing hormone receptor (Homo sapiens) (UniProt P30968); test: Human gonadotropin-releasing hormone receptor (GnRHR) small molecule agonists, calcium flux assay in GnRHR-HEK293 cells (AID 1920063); further: nearly all actives have a fitted effect of over 35% in size
Gonadotropin-releasing hormone receptor (Homo sapiens), sequence (P30968 whole entry, looked up): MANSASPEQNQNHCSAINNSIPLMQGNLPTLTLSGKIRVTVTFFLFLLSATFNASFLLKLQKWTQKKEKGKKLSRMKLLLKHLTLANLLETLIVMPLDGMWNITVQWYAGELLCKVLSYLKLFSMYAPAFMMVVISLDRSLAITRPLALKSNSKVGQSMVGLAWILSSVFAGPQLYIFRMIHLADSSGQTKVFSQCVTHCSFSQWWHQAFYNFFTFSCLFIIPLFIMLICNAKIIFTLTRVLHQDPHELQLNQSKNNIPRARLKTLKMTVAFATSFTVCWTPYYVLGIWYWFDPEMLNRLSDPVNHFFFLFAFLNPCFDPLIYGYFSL
In short: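 Stable human GnRHR HEK293 line. 18 h plating, then calcium dye for 1 h at 37 C. Agonist-mode compound addition from DMSO stocks; fluorescence monitored 3 min.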

[4] = molecular target: KiSS-1 receptor (Homo sapiens) (UniProt Q969F8); test: Human kisspeptin (KISS1R) small molecule agonists, calcium flux assay in KISS1R-HEK293 cells (AID 1920064; active means well fitted curve in the direction sought with a large enough effect in the repeat runs; an effect the other way counts as inactive or inconclusive)
KiSS-1 receptor (Homo sapiens), sequence (Q969F8 whole entry, looked up): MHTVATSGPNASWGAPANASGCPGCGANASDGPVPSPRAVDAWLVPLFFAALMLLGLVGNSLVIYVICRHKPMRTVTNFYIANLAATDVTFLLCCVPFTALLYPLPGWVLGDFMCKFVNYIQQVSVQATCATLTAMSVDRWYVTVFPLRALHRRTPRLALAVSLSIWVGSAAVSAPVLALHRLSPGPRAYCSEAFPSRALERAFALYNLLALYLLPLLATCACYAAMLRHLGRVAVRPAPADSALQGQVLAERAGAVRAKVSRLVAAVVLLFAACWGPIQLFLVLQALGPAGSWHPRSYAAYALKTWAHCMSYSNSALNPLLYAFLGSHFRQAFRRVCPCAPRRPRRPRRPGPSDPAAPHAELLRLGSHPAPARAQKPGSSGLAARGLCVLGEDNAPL
In short: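 After overnight (18 h) culture at 37 C/5% CO2, human KISS1R-HEK293 cells received calcium dye for 1 h, then test compound; emission at 540 nm (excitation 480 nm) was tracked for 3 min.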

[5] = G protein-coupled receptor (GPCR) small molecule agonists, calcium flux assay: HEK293 wild type cell line counter screen (AID 1920065)
In short: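 Following 18 h incubation at 37 C/5% CO2, plates got calcium dye for 1 h; compounds, ATP or DMSO were then pinned in and fluorescence followed kinetically (480/540 nm).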

[6] = p53 small molecule agonists, cell-based qHTS assay with human liver microsomes (AID 1963577);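 further: p53 response element beta-lactamase reporter cells with liver microsomes plus NADPH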
In short: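 In this qHTS, p53 response-element beta-lactamase cells receive test compound together with a microsome/NADPH activating system (0.5 mg/mL final each) and are incubated 16 h at 37 C before LiveBLAzer fluorescence detection.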

[7] = p53 small molecule agonists, cell-based qHTS assay with rat liver microsomes (AID 1963578)
In short: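 Agonist mode in p53RE-bla reporter cells, with compounds co-incubated 16 h at 37 C alongside 0.5 mg/mL rat liver microsomes and 0.5 mg/mL NADPH (final), followed by a 2 h LiveBLAzer detection step.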

[8] = p53 small molecule agonists, cell-based qHTS assay with human liver microsomes: qHTS cell viability counter screen (AID 1963579); further: nearly all actives have a fitted effect of over 45% in size
In short: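 Metabolically activated exposure: compounds, human liver microsomes and NADPH (0.5 mg/mL final apiece) were added to p53RE-bla cells seeded 5 h earlier, left 16 h at 37 C, and then assessed for viability by CellTiter-Glo luminescence.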

[9] = p53 small molecule agonists, cell-based qHTS assay with rat liver microsomes: qHTS cell viability counter screen (AID 1963580); further: nearly all actives have a fitted effect of over 45% in size
In short: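 Counter screen for cytotoxicity under metabolic activation: rat liver microsomes and NADPH, 0.5 mg/mL final each, added with compounds to p53RE-bla HCT-116 cells; 16 h at 37 C, then ATP luminescence read.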

[10] = p53 small molecule agonists, cell-based qHTS assay: qHTS cell viability counter screen (AID 1963581); further: nearly all actives have a fitted effect of over 45% in size
In short: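 qHTS counter screen: 16 h compound exposure at 37 C of p53RE-bla HCT-116 cells (4,000 per well, seeded 5 h prior), cell viability by ATP luminescence.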

[11] = p53 small molecule agonists, cell-based qHTS assay (AID 1963582; active means well fitted activation curve with a large enough effect in the signal ratio in the repeat runs, not every such curve was filed as active; the % refers to the signal ratio)
In short: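 Measured: fluorescence from cleaved LiveBLAzer substrate. System: p53RE-bla cells, 16 h compound treatment at 37 C, 2 h substrate step at room temperature.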

[12] = molecular target: 5-hydroxytryptamine receptor 2A (Homo sapiens) (UniProt P28223); test: 5-hydroxytryptamine receptor 2A (HTR2A) small molecule antagonists, cell-based qHTS assay (AID 1963586); further: nearly all actives have a fitted effect of over 45% in size
5-hydroxytryptamine receptor 2A (Homo sapiens), sequence (P28223 whole entry, looked up): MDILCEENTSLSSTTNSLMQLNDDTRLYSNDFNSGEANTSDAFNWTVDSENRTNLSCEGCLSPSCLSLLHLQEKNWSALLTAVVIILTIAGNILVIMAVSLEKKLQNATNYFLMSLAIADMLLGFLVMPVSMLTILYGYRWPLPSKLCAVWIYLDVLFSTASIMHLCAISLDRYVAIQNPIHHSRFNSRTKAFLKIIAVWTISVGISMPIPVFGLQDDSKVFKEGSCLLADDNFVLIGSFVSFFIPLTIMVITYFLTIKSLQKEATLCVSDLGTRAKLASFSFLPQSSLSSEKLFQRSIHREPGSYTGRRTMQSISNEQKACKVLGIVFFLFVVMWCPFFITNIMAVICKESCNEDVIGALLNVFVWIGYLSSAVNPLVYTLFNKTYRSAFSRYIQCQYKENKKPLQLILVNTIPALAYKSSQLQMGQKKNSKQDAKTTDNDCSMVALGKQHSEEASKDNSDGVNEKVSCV
In short: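 CHO cells stably expressing human HTR2A were plated for 18 h at 37 C, then loaded with calcium dye for 1 h. Compounds were preincubated 5 min at room temperature before DOI (4 nM solution) was added. Kinetic fluorescence was read for 3 min.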

[13] = molecular target: 5-hydroxytryptamine receptor 2A (Homo sapiens) (UniProt P28223); test: 5-hydroxytryptamine receptor 2A (HTR2A) small molecule agonists, cell-based qHTS assay (AID 1963587); further: nearly all actives have a fitted effect of over 30% in size
In short: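 HTR2A-CHO cells, plated 18 h at 37 C/5% CO2, dye-loaded 1 h at 37 C; compounds in DMSO added by pin tool (agonist mode). Intracellular calcium flux read as kinetic fluorescence on FDSS over 2 min at 1 s intervals.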

[14] = molecular target: Muscarinic acetylcholine receptor M1 (Homo sapiens) (UniProt P11229); test: Cholinergic receptor muscarinic 1 (CHRM1) small molecule antagonists, cell-based qHTS assay (AID 1963588); further: nearly all actives have a fitted effect of over 40% in size
Muscarinic acetylcholine receptor M1 (Homo sapiens), sequence (P11229 whole entry, looked up): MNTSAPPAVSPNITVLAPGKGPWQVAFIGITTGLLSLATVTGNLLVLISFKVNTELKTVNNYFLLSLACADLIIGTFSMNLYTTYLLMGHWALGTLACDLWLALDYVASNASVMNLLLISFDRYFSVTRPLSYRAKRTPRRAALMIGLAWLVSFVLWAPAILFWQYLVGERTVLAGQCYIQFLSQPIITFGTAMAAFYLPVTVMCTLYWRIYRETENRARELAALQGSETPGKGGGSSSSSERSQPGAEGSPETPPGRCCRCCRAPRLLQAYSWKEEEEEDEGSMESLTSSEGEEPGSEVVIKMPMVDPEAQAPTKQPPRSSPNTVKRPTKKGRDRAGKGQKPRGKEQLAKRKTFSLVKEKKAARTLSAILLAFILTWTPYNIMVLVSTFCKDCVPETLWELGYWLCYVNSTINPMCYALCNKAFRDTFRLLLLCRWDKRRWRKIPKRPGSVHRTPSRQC
In short: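 Compounds were tested at 15 concentrations in three independent runs. Dye-loaded CHRM1-CHO cells were exposed 5 min at room temperature before stimulation by acetylcholine added at 50nM. Intracellular calcium was read kinetically on FDSS for 3 min.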

[15] = molecular target: Muscarinic acetylcholine receptor M1 (Homo sapiens) (UniProt P11229); test: Cholinergic receptor muscarinic 1 (CHRM1) small molecule agonists, cell-based qHTS assay (AID 1963589); further: nearly all actives have a fitted effect of over 35% in size
In short: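 Kinetic fluorescence (1 s intervals) of calcium-sensitive dye in human M1 CHO cells after compound addition; cells pre-incubated 18 h at 37 C/5% CO2 and dye-loaded 1 h.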

[16] = cAMP Responsive Elements (CRE) small molecule agonists, cell-based qHTS assay (AID 1963590)
In short: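 Test agents in DMSO were incubated 3 h at 37 C/5% CO2 with CRE-bla HEK 293T cells seeded 18 h earlier; LiveBLAzer B/G FRET substrate was added and read after 2 h at room temperature.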

[17] = cAMP Responsive Elements (CRE) small molecule antagonists, cell-based qHTS assay (AID 1963591; active means well fitted inhibition curve with a large enough effect in the signal ratio in the repeat runs, not every such curve was filed as active; the % refers to the signal ratio)
In short: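 Reporter line CRE-bla HEK 293T in dialyzed-FBS DMEM; cells preincubated 18 h, treated 3 h with compound plus NKH477 (0.25 uM final); LiveBLAzer FRET, 2 h RT.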

[18] = molecular target: Beta-2 adrenergic receptor (Homo sapiens) (UniProt P07550); test: Adrenergic beta2 receptor (ADRB2) small molecule antagonists, cell-based qHTS assay (AID 1963592); further: series mostly up to about 92 µM; nearly all actives have a fitted effect of over 50% in size
Beta-2 adrenergic receptor (Homo sapiens), sequence (P07550 whole entry, looked up): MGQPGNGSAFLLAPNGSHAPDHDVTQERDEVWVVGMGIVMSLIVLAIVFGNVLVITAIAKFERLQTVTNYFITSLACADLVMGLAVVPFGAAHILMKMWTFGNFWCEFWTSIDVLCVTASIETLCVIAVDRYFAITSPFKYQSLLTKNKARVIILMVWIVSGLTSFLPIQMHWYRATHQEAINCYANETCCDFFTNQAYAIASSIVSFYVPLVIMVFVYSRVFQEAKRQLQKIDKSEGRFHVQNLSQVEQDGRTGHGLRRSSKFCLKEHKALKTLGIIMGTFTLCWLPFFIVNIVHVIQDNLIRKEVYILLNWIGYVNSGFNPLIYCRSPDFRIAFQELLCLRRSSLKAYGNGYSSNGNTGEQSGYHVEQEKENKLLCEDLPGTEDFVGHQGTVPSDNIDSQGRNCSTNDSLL
In short: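 Assay format: CHO-ADRB2 cells, 18-20hr seeding at 37C/5% CO2, then compound plus 1nM isoproterenol agonist mix for 0.5hr RT. Homogeneous time-resolved fluorescence cAMP detection after 1hr, expressed as 665/615 nm ratio.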

[19] = molecular target: D(2) dopamine receptor (Homo sapiens) (UniProt P14416); test: Dopamine D2 receptor (DRD2) small molecule agonists, cell-based qHTS assay (AID 1963594); further: nearly all actives have a fitted effect of over 35% in size
D(2) dopamine receptor (Homo sapiens), sequence (P14416 whole entry, looked up): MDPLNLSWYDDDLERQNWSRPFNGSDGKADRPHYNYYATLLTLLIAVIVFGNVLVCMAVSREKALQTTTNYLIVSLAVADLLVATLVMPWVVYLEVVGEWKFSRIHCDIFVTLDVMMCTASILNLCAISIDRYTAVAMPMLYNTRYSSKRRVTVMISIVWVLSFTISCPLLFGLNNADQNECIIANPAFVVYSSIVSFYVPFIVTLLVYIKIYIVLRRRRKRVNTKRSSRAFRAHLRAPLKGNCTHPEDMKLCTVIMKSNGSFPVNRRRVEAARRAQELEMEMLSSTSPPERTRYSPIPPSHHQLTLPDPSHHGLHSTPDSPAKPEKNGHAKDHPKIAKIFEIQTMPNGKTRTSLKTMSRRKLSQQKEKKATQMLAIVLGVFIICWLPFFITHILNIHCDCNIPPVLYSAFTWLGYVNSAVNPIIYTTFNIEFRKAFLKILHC
In short: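 HEK293 cells stably expressing DRD2 were cultured 24 h at 37 C, then given Ro20-1724 (0.1 mM final) and compounds for 10 min at room temperature. NKH477 (200nM) was then added for 30 min. cAMP was read by HTRF.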

[20] = molecular target: D(2) dopamine receptor (Homo sapiens) (UniProt P14416); test: Dopamine D2 receptor (DRD2) small molecule antagonists, cell-based qHTS assay (AID 1963595; active means well fitted inhibition curve with a large enough effect in the signal ratio in the repeat runs, with a control signal flat; the % refers to the signal ratio)
In short: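 Antagonist mode in DRD2-HEK293 cells: after compound addition with 0.1 mM Ro20-1724, cells received quinpirole (12 nM) and NKH477 (200 nM) for 30 min at room temperature; HTRF cAMP read after 1 h detection.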

Measured: Potency

C=C(C)CCCC(C)CCO (stereo unspecified)
not listed: [20]
inactive: all other assays above

CCCCOCC(C)O (stereo unspecified)
inactive: all assays above

CCCCCCCC/C=C\CCCCCCCCCCCC(=O)O
not listed: [19] | [20]
inactive: all other assays above

O=[N+]([O-])c1c(Cl)cc(Cl)cc1Cl
not listed: [20]
inactive: all other assays above
